# Results: ChEMBL document CHEMBL4513216, “Probing the Open Global Health Chemical Diversity Library for Multistage-Active Starting Points for Next-Generation Antimalarials” (ACS Infect Dis, 2020)
# In all, about 68,000 compounds went through this assay and about 2,700 (4%) showed an effect of 50% or more. The list comes from a sample in which strong results are over-represented; it also holds similar structures and randomly drawn compounds.
# Test system: Plasmodium berghei
# Assay: Screen against P. berghei liver stage (PbLuc), transformed with Luciferase, at 2uM
# Format: functional, HepG2
# Settings: tested at 2 uM
row,SMILES,INHIBITION [%]
1,CS(=O)(=O)NCc1cnc2n1CCN(Cc1ccsc1)CC2,-75.39
2,CN(C)CC1CN(Cc2nc(-c3ccccn3)no2)CCO1 (configuration not stated),69.11
3,O=C(Nc1cccc(Cl)c1)c1nn(C2CCS(=O)(=O)C2)c2c1CCCC2 (configuration not stated),21.33
4,CNC(=O)CN1CCCC1c1ccccc1Br (configuration not stated),1.9
5,c1cc(-c2nnc(C3CCCN(CC4CCCCC4)C3)o2)ccn1 (configuration not stated),29.48
6,Cc1nccc(-c2ccccc2)c1C(=O)N1CC[C@](C)(O)C(C)(C)C1,48.93
7,CCc1noc(CS(=O)(=O)Cc2nc(Cc3ccccc3)no2)n1,34
8,Cc1nc(C)n(CC2CCCN2Cc2cn3c(C)cccc3n2)n1 (configuration not stated),-17.11
9,CN(Cc1cccnc1)[C@@H]1CN(C(=O)c2ccno2)[C@@H]2CCCO[C@H]12,-7.88
10,CO[C@@H]1CCN(C(=O)Cc2ccc(F)cc2)[C@@H]1Cc1cccnc1,-16.75
11,O=C(CS(=O)(=O)Cc1cc(Cl)c2c(c1)OCCCO2)NCC1CC1,2.77
12,CC(C)N(C)S(=O)(=O)N1CCCC1C(=O)N1CCSCC1 (configuration not stated),-36.67
13,CN1CCC(N(CCc2ccccc2)C(=O)c2ccc(C#N)nc2)CC1,31.12
14,Cc1oc(-c2ccsc2)nc1CN1CCCC(c2ccnn2C)C1 (configuration not stated),13.88
15,COc1ccccc1CN1C[C@@H]2COC[C@]2(COCc2ccncc2)C1,38.11
16,O=C(NCC(=O)N1CCc2ccccc2C1)c1cnccn1,23.94
17,CC(C)NC(=O)N1CCc2onc(C(=O)NCCN(C)C)c2C1,42.62
18,Cc1nc(C(=O)N2CCOC(Cc3ccc(F)cc3)C2)co1 (configuration not stated),51.45
19,CC1(C(=O)NCc2ccsc2)CCOCC1,5.75
20,CCN1C(=O)CCCC12CCCN(C(=O)c1cnccn1)C2 (configuration not stated),-41.21
21,NC(=O)CC1CCN(C(=O)NCc2ccc(-c3ccn[nH]3)cc2)CC1,7.13
22,COCCOCC(=O)Nc1cc(C)ccc1F,12.56
23,O=C(C1CCC1)N1CCC2(CCCN2CC2CC2)CC1,55.66
24,Cc1ccc(C2COCCN2C(=O)c2ccc(C#N)cc2)o1 (configuration not stated),54.44
25,Cc1ccc(S(=O)(=O)N(C)CC(C)O)c(F)c1 (configuration not stated),56.69
26,CN(C)CC(=O)N1CCOCC(Cc2ccccn2)C1 (configuration not stated),54.44

row,SMILES,INHIBITION [%]
1,CC(=O)N1Cc2ccccc2C[C@H]1C(=O)N(C)CCc1ccccn1,8.73
2,CCCN1CCN(C(=O)c2scnc2C)CC1,-21.84
3,CC(C)CS(=O)(=O)CCNC(=O)Nc1cccc2ncccc12,-41.73
4,O=C(NCc1ccccn1)NCC(c1ccco1)N1CCCCC1 (configuration not stated),-18.65
5,CS(=O)(=O)N1CCN(C(=O)c2cc(-c3cccs3)cs2)CC1,-23.8
6,CCc1[nH]c2c(CNC(=O)C3CCC(=O)NC3)cc(C)cc2c1C (configuration not stated),11.37
7,CC[C@H]1CN2CC[C@H]1C[C@@H]2CNC(=O)c1ccco1,9.42
8,CC(=O)N(CCc1nc(-c2cc(C(N)=O)oc2C)cs1)C(C)C,10.22
9,Cc1csc(N2CCN(Cc3cscn3)CC2C)n1 (configuration not stated),-7.32
10,CC(CC(=O)NCCCn1cccn1)c1cccnc1 (configuration not stated),74.51
11,c1csc(CN2Cc3nccn3CC(Cn3cncn3)C2)n1 (configuration not stated),-43.55
12,CC1CCN(S(=O)(=O)N2Cc3ccccc3C[C@H]2C(N)=O)CC1,21.37
13,CN(C)C(=O)c1cccc(CN2CCOC(Cn3cccn3)C2)c1 (configuration not stated),-21.39
14,Cc1noc(C(C)C)c1C(=O)NCCN1CCCCCC1=O,60.21
15,CCCN1C[C@H](NC(=O)c2cc(C)no2)[C@@H](c2ccc(OC)cc2)C1,18.22
16,CCc1ccc(C(=O)N2CCCC2c2nnc3n2CCCCC3)o1 (configuration not stated),17.33
17,COc1c(CNCCC(=O)NC2CCCC2)c(C(C)C)nn1C,-5.09
18,CN(C(=O)c1ccco1)C1CCC(NC(=O)OC(C)(C)C)CC1 (configuration not stated),38.67
19,CC(C)Oc1cc(N2CCN(Cc3ccsc3)C(CCO)C2)nc(N)n1 (configuration not stated),51.76
20,CCN(C)C[C@@H]1CN(S(=O)(=O)c2cccc(C#N)c2)C[C@@H]1CO,14.82
21,O=C(Nc1cccc(CNCc2ccsc2)c1)C1CC1,30.92
22,COc1ccc(C[C@H]2CN(Cc3ccoc3)CC[C@@H]2OC)cc1,17.47
23,Cc1nc(C2CCCN2C(=O)c2ccc(F)cc2)ncc1C(N)=O (configuration not stated),21.33
24,COc1ccc(F)cc1-n1cnc(CCNC(C)=O)c1,45.82
25,OCCN1CCN(CC(O)c2cc(Cl)ccc2Cl)CC1 (configuration not stated),-21.76
26,O=C1COC2(CCN(Cc3cccs3)CC2)CN1c1ccsc1,55.7
